Test results: PubChem BioAssay (NCATS)
Results filed as inconclusive are left out. Active and inactive are the calls of the source. The call rests on the fitted dose curve; in most records, active means well fitted curve in the direction sought with a large enough effect; inconclusive means small, poorly fitted or top-dose-only effect, or another doubt; inactive means no such curve, though single readings can be large; an effect the other way counts as inactive or inconclusive.

Assays:
[1] = Cellular Toxicity (caspase-3) Renal Proximal Tubule (AID 667);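 further: cells exposed to compound for 16 hours at 37 °C before detection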
Summary of the method: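 Luminescent caspase 3/7 signal from peptide-aminoluciferin cleavage measures apoptosis in freshly isolated rat kidney proximal tubule cells after 16 h compound exposure. Concentration-response data are normalized to DMSO and 10 uM staurosporine, and AC50 values come from Hill equation fits.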

[2] = biological target: Cytochrome P450 3A4 (Homo sapiens) (UniProt P08684); experiment: qHTS Assay for Inhibitors and Substrates of Cytochrome P450 3A4 (AID 884); further: series mostly up to about 57 µM; nearly all actives have a fitted effect of over 50% in size
Summary of the method: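 20 nM human CYP3A4 with 25 uM Luciferin-PPXE (at KM) in 200 mM KPO4, preincubated 10 min with compound; NADPH regeneration started a 60 min RT reaction. Luciferin detected by luminescence, normalized to 57 uM ketoconazole as full inhibition.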

[3] = Cell Viability - LYMP2-001 (AID 921); further: series mostly up to about 92 µM; nearly all actives have a fitted effect of over 70% in size
Summary of the method: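 CellTiter-Glo luminescence (intracellular ATP) after 24 hr compound exposure at 37 C, 2500 lymphoblastoid cells/well in complete medium. AC50 fitted with standard Hill equation; tetraoctylammonium bromide positive control.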

[4] = MultiTox-Fluor Cytotoxicity Assay - LYMP1-001 - Dead Cells (AID 946)
Summary of the method: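 LYMP1-001 lymphoblastoid cells (2500/well) treated 16 h at 37 C. Dead-cell protease cleavage of bis-AAF-R110 read at Ex/Em 485/520. Normalized to DMSO and 15 uM tetraoctylammonium bromide; AC50 from Hill fits.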

[5] = MultiTox-Fluor Cytotoxicity Assay - LYMP1-001 - Live Cells (AID 947)
[6] = Cell Viability - LYMP1-002 - Assay at 16 hr (AID 948)
Summary of the method: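 LYMP1-002 human lymphoblastoid cells, 2500/well; 5 hr 37 C; cpd 16 hr 37 C; CellTiter-Glo 30 min RT; luminescence (ATP). Concentration-response, Hill-fit AC50. Pos ctrl tetraoctylammonium bromide.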

[7] = MultiTox-Fluor Cytotoxicity Assay - LYMP1-002 - Live Cells (AID 955)
Summary of the method: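 Read-out is live-cell protease activity (cell-permeant GF-AFC substrate, fluorescence Ex/Em=405/510), where a decrease indicates acute toxicity. Human lymphoblastoid cells were treated 16 hours at 37 C in a concentration series, and AC50 values came from standard Hill modelling.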

[8] = MultiTox-Fluor Cytotoxicity Assay - LYMP1-002 - Dead Cells (AID 960); further: nearly all actives have a fitted effect of over 60% in size
Summary of the method: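 LYMP1-002 cells 2500/well; 5 hr 37 C pre-incubation; compound 16 hr 37 C; MultiTox-Fluor reagent 60 min RT; dead-cell fluor Ex/Em 485/520. Norm. to DMSO (0%) vs 15 uM tetraoctylammonium bromide (100%); Hill AC50.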

[9] = MultiTox-Fluor Cytotoxicity Assay - LYMP1-003 - Dead Cells (AID 961); further: nearly all actives have a fitted effect of over 70% in size
Summary of the method: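 LYMP1-003 human lymphoblastoid cells (2500/well) exposed to compound 16 h at 37 C in complete medium; dead-cell protease read with bis-AAF-R110 fluorescence (Ex/Em 485/520) after 60 min at room temperature. Normalized to DMSO and 15 uM tetraoctylammonium bromide; AC50 from Hill fit.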

[10] = MultiTox-Fluor Cytotoxicity Assay - LYMP1-003 - Live Cells (AID 962);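 further: cytotoxic hits lower the live-cell protease signal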
Summary of the method: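 qHTS, 1536-well; 2500 cells/well LYMP1-003; 5 hr 37 C settle; cpd 16 hr 37 C; MultiTox-Fluor reagent 60 min RT; live-cell protease fluor. 405/510; Hill-fit AC50; tetraoctylammonium bromide pos. ctrl.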

[11] = Cell Viability - LYMP1-003 - Assay at 24 hr (AID 963)
Summary of the method: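 Cells seeded at 2500/well, 5 hr at 37 C; compounds added; 24 hr at 37 C; CellTiter-Glo added, 30 min room temperature; luminescence read. Decrease in ATP taken as cytotoxicity, AC50 from Hill modelling.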

[12] = Cell Viability - LYMP1-003 - Assay at 40 hr (AID 964); further: series mostly up to about 92 µM; nearly all actives have a fitted effect of over 60% in size
Summary of the method: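 Cells were seeded at 2500 per well and incubated 5 hr at 37 C. Compounds were added across a concentration series and left 40 hr at 37 C. CellTiter-Glo was added for 30 min at room temperature before luminescence reading.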

[13] = Cell Viability - LYMP2-003 (AID 965);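 further: cells exposed to compounds for 24 h before reading; nearly all actives have a fitted effect of over 50% in size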
Summary of the method: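 CellTiter-Glo luminescence (cellular ATP) after 24 h compound exposure at 37 C in complete medium; 2500 cells/well, 5 h settling beforehand. Concentration-response fitted to standard Hill equation for AC50. Tetraoctylammonium bromide served as positive control.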

[14] = Cell Viability - LYMP2-004 (AID 966); further: nearly all actives have a fitted effect of over 65% in size
Summary of the method: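 Cells seeded 2500/well, rested 5 hr at 37 C, dosed across a concentration series, incubated 24 hr at 37 C, then CellTiter-Glo added for 30 min at room temperature and luminescence read. Hill fitting gave AC50.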

[15] = Cell Viability - LYMP2-005 (AID 967); further: series mostly up to about 92 µM
Summary of the method: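 Steps: seed 2500 LYMP2-005 cells/well, incubate 5 h at 37 C, add compound, incubate 24 h at 37 C, add CellTiter-Glo, wait 30 min at RT, read luminescence. Concentration-response data fitted to Hill equation for AC50.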

[16] = Cell Viability - LYMP2-009 (AID 968); further: series mostly up to about 92 µM; nearly all actives have a fitted effect of over 55% in size
[17] = Cell Viability - LYMP2-011 (AID 969); further: nearly all actives have a fitted effect of over 60% in size
Summary of the method: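 2500 cells/well, 5 hr 37 C; compound added, 24 hr 37 C; CellTiter-Glo 30 min RT; luminescence. qHTS concentration-response, Hill-equation AC50. Tetraoctylammonium bromide positive control.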

[18] = Cell Viability - LYMP2-013 (AID 970); further: series mostly up to about 92 µM; nearly all actives have a fitted effect of over 55% in size
Summary of the method: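 qHTS; 2500 lymphoblastoid cells/well; 5 hr 37 C settle; cpd 24 hr 37 C; CellTiter-Glo, 30 min RT; luminescence. AC50 = Hill fit.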

[19] = Cell Viability - LYMP2-015 (AID 971); further: nearly all actives have a fitted effect of over 55% in size
Summary of the method: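 Luminescent ATP read-out (CellTiter-Glo) served as the viability measure after lymphoblastoid cells were exposed to compounds for 24 hours at 37 C. Concentration-response data were fitted with the Hill equation to give AC50.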

[20] = Cell Viability - LYMP2-017 (AID 972); further: series mostly up to about 92 µM; nearly all actives have a fitted effect of over 55% in size
Summary of the method: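 2500 cells/well, 5 h 37 C; cpd 24 h 37 C in complete medium; CellTiter-Glo, 30 min RT; luminescence (ATP). AC50 via Hill fit, qHTS.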

[21] = Cell Viability - LYMP2-019 (AID 973); further: nearly all actives have a fitted effect of over 55% in size
Summary of the method: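 Luminescent ATP read-out (CellTiter-Glo, 30 min room temperature) served as the viability measure after 24 hr treatment of lymphoblastoid cells at 37 C. Concentration-response data were fitted to the Hill equation for AC50.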

[22] = Cell Viability - LYMP2-021 (AID 974)
Summary of the method: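 Plate 2500 lymphoblastoid cells per well and incubate 5 hr at 37 C. Add compounds over a concentration range and incubate 24 hr at 37 C. Add CellTiter-Glo, wait 30 min at room temperature, read luminescence.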

Measured: Potency

Chain of Cytochrome P450 3A4 (Homo sapiens) (P08684 whole entry, looked up): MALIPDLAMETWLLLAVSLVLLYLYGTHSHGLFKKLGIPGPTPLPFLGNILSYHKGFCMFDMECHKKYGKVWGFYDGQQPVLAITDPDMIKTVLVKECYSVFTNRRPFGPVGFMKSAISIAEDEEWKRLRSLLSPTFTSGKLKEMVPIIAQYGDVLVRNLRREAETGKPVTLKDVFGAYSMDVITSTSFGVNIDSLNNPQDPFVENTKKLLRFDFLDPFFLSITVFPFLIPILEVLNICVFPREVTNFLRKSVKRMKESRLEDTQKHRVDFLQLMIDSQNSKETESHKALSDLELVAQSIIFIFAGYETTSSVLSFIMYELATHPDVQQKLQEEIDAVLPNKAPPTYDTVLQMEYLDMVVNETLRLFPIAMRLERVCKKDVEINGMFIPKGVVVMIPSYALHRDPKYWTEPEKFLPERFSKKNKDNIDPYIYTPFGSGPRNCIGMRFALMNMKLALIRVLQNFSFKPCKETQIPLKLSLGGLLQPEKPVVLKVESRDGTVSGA

c1ccc2c(c1)[nH]c1ccccc12
inactive: all assays above
